The values that follow come from PubChem BioAssay (EPA / NIEHS).

Records with an inconclusive call do not appear. The source holds several records for some structures; these can differ, active in one and inactive in another. Calls of active or inactive are those of the source. Rule for the calls, unless noted: active = hit-call score of the fitted dose curve at least 0.9, where 1 is the maximum; inconclusive = response in the unintended direction; inactive = score below 0.9.

Assay [1] addresses Agonist Androgen Response Element (ARE), AR (gene 367) (UniProt P10275). Nature of the assay: OT_AR_ARELUC_AG_1440: Odyssey Thera (OT) 24-hour CHO-K1 Luciferase Assay for Agonist Androgen Response Element (ARE) (AID 2283379). The procedure, abridged:
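CHO-K1 cells carrying an ARE-driven luciferase reporter were exposed to compounds for 24 h. Luminescence was then read after adding a D-luciferin/ATP mix, and activity was scored as a gain in signal over DMSO vehicle.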

Assay [2] has as its target Retinoic acid receptor RXR-alpha (Homo sapiens) (UniProt P19793). In words: OT_NURR1_NURR1RXRa_0480: Odyssey Thera (OT) 8-hour HEK293T Protein Complementation Assay for Nurr1/retinoid X receptor (RXR) (AID 2283385). The procedure, abridged: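 HEK293T cells expressing Nurr1 and RXRα fused to reporter fragments were dosed with compound for 8 hours. Complex formation was read as fluorescence intensity and analysed as gain of signal against DMSO as baseline.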

The target is the same in assay [3]. In words: OT_NURR1_NURR1RXRa_1440: Odyssey Thera (OT) 24-hour HEK293T Protein Complementation Assay for Nurr1/retinoid X receptor (RXR) (AID 2283386). The procedure, abridged:
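HEK293T cells were dosed with compound and read 24 h later by fluorescence intensity in a protein-fragment complementation format, where Nurr1–RXRα interaction reconstitutes a split reporter. Activity was fitted as gain of signal relative to DMSO baseline.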

For assay [4], the target named is Peroxisome proliferator-activated receptor gamma (Homo sapiens) (UniProt P37231). In words: OT_PPARg_PPARgSRC1_0480: Odyssey Thera (OT) 8-hour Protein-Complementation Assay for Peroxisome Proliferator-activated Receptor Gamma / SRC-1 Co-activator (AID 2283387).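 Note: nuclear to cytoplasmic split Venus YFP fluorescence ratio reporting PPARg SRC-1 interaction.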 Summed up:
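HEK293T transiently transfected with PPARg and SRC-1 fused to Venus YFP fragments, compounds 8 h at 37C. Fixed, Draq5-stained cells imaged; nuclear/cytoplasmic 488 nm fluorescence ratio over at least 350 cells per image; gain fitted versus DMSO.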

Assay [5] has the same target. In words: OT_PPARg_PPARgSRC1_1440: Odyssey Thera (OT) 24-hour Protein-Complementation Assay for Peroxisome Proliferator-activated Receptor Gamma/ SRC-1 Co-activator (AID 2283388). The procedure, abridged: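 Cells carrying the PPARg/SRC-1 fragment-complementation reporter receive compound for 24 hours, are fixed and counterstained with Draq5, then imaged. Increased nuclear relative to cytoplasmic YFP fluorescence above DMSO baseline indicates binding activity.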

Read-out in assay [6]: Tumor necrosis factor receptor superfamily member 6 (Homo sapiens) (UniProt P25445)
In words: LTEA_HepaRG_FAS: Life Technologies and Expression Analysis (LTEA) Assay for Fas cell surface death receptor (FAS) using HepaRG (AID 2283447; active = hit-call score of the fitted dose curve at least 0.9, where 1 is the maximum; inactive = score below 0.9). As to conditions: mRNA level, 48 h; actives raise or lower the signal. The procedure, abridged:
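Differentiated HepaRG cells in serum-free induction medium were exposed 48 h to 8 half-log concentrations up to 100 uM in 0.5% DMSO, in duplicate. FAS mRNA was measured by qRT-PCR normalised to ACTB, GAPDH and POLR2A; bidirectional fit versus DMSO.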

The target of assay [7] is Estrogen receptor beta (Homo sapiens) (UniProt Q92731). Nature of the assay: OT_ER_ERbERb_1440: Odyssey Thera (OT) 24-hour HEK293T Protein-Complementation Assay for Estrogen Receptor-beta/-beta Homodimer (AID 2283380).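 Note: scored as signal increase over DMSO baseline for both agonists and antagonists.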 The procedure, abridged: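 HEK293T cells stably expressing ER beta LBD (aa 310-547) homodimer fragment-complementation reporter, dosed 24 h. Cells formaldehyde-fixed, Draq5-stained; gain in nuclear (agonist) or nuclear plus cytoplasmic (antagonist) fluorescence versus DMSO read by laser scanning cytometry.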
Sequence of Estrogen receptor beta (Homo sapiens) (Q92731 whole entry, looked up, the tested form may be a part): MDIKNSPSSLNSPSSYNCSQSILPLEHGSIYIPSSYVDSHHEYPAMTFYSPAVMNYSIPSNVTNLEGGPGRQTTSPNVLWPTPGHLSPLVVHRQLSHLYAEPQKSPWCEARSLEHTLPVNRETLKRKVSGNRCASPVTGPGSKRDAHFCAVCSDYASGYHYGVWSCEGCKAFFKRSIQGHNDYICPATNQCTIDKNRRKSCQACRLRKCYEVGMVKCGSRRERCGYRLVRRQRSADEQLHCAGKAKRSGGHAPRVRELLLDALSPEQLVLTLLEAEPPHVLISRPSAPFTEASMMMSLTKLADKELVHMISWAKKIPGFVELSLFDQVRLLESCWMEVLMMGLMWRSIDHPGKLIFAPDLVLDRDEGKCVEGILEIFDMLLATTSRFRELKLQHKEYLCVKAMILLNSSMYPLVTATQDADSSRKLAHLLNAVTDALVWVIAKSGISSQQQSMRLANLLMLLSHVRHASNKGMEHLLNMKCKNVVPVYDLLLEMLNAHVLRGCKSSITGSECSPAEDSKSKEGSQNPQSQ

For assay [8], the target named is Bile acid receptor (Homo sapiens) (UniProt Q96RI1). In words: OT_FXR_FXRSRC1_0480: Odyssey Thera (OT) 8-hour HEK293T Protein-Complementation Assay for Farnesoid X receptor/SRC-1 Co-activator (AID 2283383). Summed up: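 HEK293T cells expressing FXR and SRC-1 fused to reporter fragments were dosed with compound for 8 h; fluorescence from the reconstituted reporter marked co-activator recruitment. Gain of signal was fitted against the DMSO baseline.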
Sequence of Bile acid receptor (Homo sapiens) (Q96RI1 whole entry, looked up, the tested form may be a part): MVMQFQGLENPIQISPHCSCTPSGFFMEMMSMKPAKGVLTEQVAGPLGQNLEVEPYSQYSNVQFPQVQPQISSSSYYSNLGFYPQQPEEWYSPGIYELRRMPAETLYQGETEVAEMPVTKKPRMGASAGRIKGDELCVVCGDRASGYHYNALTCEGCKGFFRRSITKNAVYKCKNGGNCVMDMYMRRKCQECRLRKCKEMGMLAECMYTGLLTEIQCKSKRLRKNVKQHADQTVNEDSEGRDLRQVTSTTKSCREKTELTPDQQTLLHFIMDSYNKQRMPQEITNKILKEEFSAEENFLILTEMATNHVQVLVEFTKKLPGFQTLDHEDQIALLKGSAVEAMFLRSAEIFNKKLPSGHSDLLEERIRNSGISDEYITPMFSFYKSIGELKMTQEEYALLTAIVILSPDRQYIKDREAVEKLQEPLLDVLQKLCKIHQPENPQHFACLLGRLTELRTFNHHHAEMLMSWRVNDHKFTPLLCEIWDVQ

For assay [9] the target is unchanged. In words: OT_FXR_FXRSRC1_1440: Odyssey Thera (OT) 24-hour HEK293T Protein-Complementation Assay for Farnesoid X receptor/SRC-1 Co-activator (AID 2283384). Summed up: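 HEK293T cells were dosed with compound and read 24 h later by fluorescence intensity from protein-fragment complementation reporting FXR/SRC-1 co-activator interaction. Gain of signal was fitted relative to DMSO negative control as baseline.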

The nature of assay [10]: CEETOX_H295R_OHPREG: CeeTox H295R High-throughput Steroidogenesis Assay for OH-Pregnenolone (OHPREG) (AID 2283434; active = hit-call score of the fitted dose curve at least 0.9, where 1 is the maximum; inactive = score below 0.9). As to conditions: actives raise or lower the signal. Summed up: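 H295R cells pre-stimulated 48 h with 10 uM forskolin, then exposed 48 h to chemical in 0.1% DMSO. 17alpha-hydroxypregnenolone in medium quantified by MTBE extraction and HPLC-MS/MS; bidirectional fit versus DMSO, viability checked by MTT.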

Assay [11] can be described thus: CEETOX_H295R_PROG: CeeTox H295R High-throughput Steroidogenesis Assay for Progesterone (PROG) (AID 2283442; active = hit-call score of the fitted dose curve at least 0.9, where 1 is the maximum; inactive = score below 0.9;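 for AC50: human H295R adrenal cells primed with 10 µM forskolin before dosing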). As to conditions: actives raise or lower the signal. The procedure, abridged: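 Measured analyte is progesterone secreted by H295R cells at 48 h of chemical treatment, following 10 uM forskolin priming. Quantitation used HPLC-MS/MS against a 7-point standard curve; cytotoxicity was checked by MTT absorbance.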

Assay [12] deals with Estrogen receptor (Homo sapiens) (UniProt P03372). In words: OT_ERa_GFPERaERE_0480: Odyssey Thera (OT) 8-hour HeLa Transcription Induction Assay for Estrogen Receptor (AID 2283381; active = hit-call score of the fitted dose curve at least 0.9, where 1 is the maximum; inactive = score below 0.9). The procedure, abridged:
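HeLa cells dosed with compound and imaged by fluorescence microscopy at 8 h; GFP induction from an ERE reporter quantified by high-content image analysis and fitted as gain of signal against DMSO baseline.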

Assay [13] shares this target. In words: OT_ERa_GFPERaERE_0120: Odyssey Thera (OT) 2-hour HeLa Transcription Induction Assay for Estrogen Receptor (AID 2283382). Summed up:
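HeLa cells were dosed with test chemical and read 2 hours later for GFP-ERα/ERE-linked fluorescent protein induction by fluorescence microscopy. Gain-of-signal was fitted relative to DMSO baseline, quantified by high content image analysis.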

A short description of assay [14]: CEETOX_H295R_ESTRADIOL: CeeTox H295R High-throughput Steroidogenesis Assay for Estradiol (AID 2283440; active = hit-call score of the fitted dose curve at least 0.9, where 1 is the maximum; inactive = score below 0.9;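 note: estradiol secreted into medium quantified by LC-MS/MS after dansyl derivatisation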). As to conditions: actives raise or lower the signal. The procedure, abridged: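 Readout is estradiol in conditioned medium, quantified by reverse-phase HPLC-MS/MS against a 7-point standard curve. Cells: H295R, forskolin-stimulated, then dosed 48 h in 0.1% DMSO; activity fitted in both directions relative to DMSO.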

Assay [15] can be described thus: CEETOX_H295R_ESTRONE: CeeTox H295R High-throughput Steroidogenesis Assay for Estrone (AID 2283441; active = hit-call score of the fitted dose curve at least 0.9, where 1 is the maximum; inactive = score below 0.9;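 note: estrone secreted into medium measured by LC-MS/MS after dansyl derivatization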). As to conditions: actives raise or lower the signal. The procedure, abridged:
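H295R cells; 48 h forskolin (10 uM) prestimulation; 48 h compound exposure, 0.1% DMSO final. Medium estrone: MTBE extraction, dansyl derivatization, HPLC-MS/MS. Bidirectional fit vs DMSO.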

The nature of assay [16]: CEETOX_H295R_11DCORT: CeeTox H295R High-throughput Steroidogenesis Assay for 11-Deoxycortisol (11DCORT) (AID 2283432; active = hit-call score of the fitted dose curve at least 0.9, where 1 is the maximum; inactive = score below 0.9). As to conditions: actives raise or lower the signal. Summed up: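 H295R cells prestimulated 48 h with 10 uM forskolin, then exposed 48 h to chemical in 0.1% DMSO. 11-Deoxycortisol in medium quantified by HPLC-MS/MS after MTBE extraction; bidirectional fit versus DMSO. MTT viability read in same wells.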

Assay [17] can be described thus: CEETOX_H295R_ANDR: CeeTox H295R High-throughput Steroidogenesis Assay for Androstenedione (ANDR) (AID 2283436; active = hit-call score of the fitted dose curve at least 0.9, where 1 is the maximum; inactive = score below 0.9). The conditions noted are these: actives raise or lower the signal. The procedure, abridged:
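H295R cells, following OECD 456 with minor changes, exposed to chemicals for 48 h. Androstenedione in the medium was quantified by HPLC-MS/MS after MTBE extraction. Fitting was bidirectional versus DMSO; chemicals were diluted until MTT viability was ≥70%.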

A short description of assay [18]: CEETOX_H295R_CORTIC: CeeTox H295R High-throughput Steroidogenesis Assay for Corticosterone (CORTIC) (AID 2283437; active = hit-call score of the fitted dose curve at least 0.9, where 1 is the maximum; inactive = score below 0.9;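 note: corticosterone secreted into medium quantified by mass spectrometry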). As to conditions: actives raise or lower the signal. The procedure, abridged: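 H295R adrenal cells prestimulated 48 hours with 10 uM forskolin, then exposed 48 hours to chemical in 0.1% DMSO. Corticosterone in medium measured by HPLC-MS/MS after MTBE extraction; MTT viability in the same wells; bidirectional fit versus DMSO.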

The nature of assay [19]: CEETOX_H295R_CORTISOL: CeeTox H295R High-throughput Steroidogenesis Assay for Cortisol (AID 2283438; active = hit-call score of the fitted dose curve at least 0.9, where 1 is the maximum; inactive = score below 0.9;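 note: cortisol secreted into medium quantified by LC-MS/MS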). The conditions noted are these: actives raise or lower the signal. Summed up: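 H295R human adrenal cells were prestimulated 48 h with 10 uM forskolin, then exposed 48 h to test chemical (0.1% DMSO final). Medium cortisol was quantified by HPLC-MS/MS after MTBE extraction; bidirectional fitting relative to DMSO baseline.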

The nature of assay [20]: CEETOX_H295R_DOC: CeeTox H295R High-throughput Steroidogenesis Assay for DOC (AID 2283439; active = hit-call score of the fitted dose curve at least 0.9, where 1 is the maximum; inactive = score below 0.9). The conditions noted are these: actives raise or lower the signal. Summed up:
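H295R adrenal cells prestimulated 48 h with 10 uM forskolin, then exposed 48 h to test chemical (0.1% DMSO final). Medium 11-deoxycorticosterone extracted with MTBE, quantified by HPLC-MS/MS; bidirectional fit versus DMSO baseline; MTT viability in same wells.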

Sequence of Peroxisome proliferator-activated receptor gamma (Homo sapiens) (P37231 whole entry, looked up, the tested form may be a part): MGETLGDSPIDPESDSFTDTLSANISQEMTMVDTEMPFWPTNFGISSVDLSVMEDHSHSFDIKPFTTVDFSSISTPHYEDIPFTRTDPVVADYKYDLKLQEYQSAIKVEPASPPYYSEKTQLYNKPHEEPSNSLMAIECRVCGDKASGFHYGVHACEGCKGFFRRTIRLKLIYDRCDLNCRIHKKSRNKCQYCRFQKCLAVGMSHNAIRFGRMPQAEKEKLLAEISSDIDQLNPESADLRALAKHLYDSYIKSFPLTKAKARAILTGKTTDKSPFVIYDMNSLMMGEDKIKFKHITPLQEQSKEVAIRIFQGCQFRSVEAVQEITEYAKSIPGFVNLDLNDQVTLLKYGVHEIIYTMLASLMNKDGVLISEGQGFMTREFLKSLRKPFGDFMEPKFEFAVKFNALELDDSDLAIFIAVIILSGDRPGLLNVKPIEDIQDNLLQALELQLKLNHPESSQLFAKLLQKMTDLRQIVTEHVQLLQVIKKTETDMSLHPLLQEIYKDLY
Sequence of Agonist Androgen Response Element (ARE), AR (gene 367) (P10275 whole entry, looked up): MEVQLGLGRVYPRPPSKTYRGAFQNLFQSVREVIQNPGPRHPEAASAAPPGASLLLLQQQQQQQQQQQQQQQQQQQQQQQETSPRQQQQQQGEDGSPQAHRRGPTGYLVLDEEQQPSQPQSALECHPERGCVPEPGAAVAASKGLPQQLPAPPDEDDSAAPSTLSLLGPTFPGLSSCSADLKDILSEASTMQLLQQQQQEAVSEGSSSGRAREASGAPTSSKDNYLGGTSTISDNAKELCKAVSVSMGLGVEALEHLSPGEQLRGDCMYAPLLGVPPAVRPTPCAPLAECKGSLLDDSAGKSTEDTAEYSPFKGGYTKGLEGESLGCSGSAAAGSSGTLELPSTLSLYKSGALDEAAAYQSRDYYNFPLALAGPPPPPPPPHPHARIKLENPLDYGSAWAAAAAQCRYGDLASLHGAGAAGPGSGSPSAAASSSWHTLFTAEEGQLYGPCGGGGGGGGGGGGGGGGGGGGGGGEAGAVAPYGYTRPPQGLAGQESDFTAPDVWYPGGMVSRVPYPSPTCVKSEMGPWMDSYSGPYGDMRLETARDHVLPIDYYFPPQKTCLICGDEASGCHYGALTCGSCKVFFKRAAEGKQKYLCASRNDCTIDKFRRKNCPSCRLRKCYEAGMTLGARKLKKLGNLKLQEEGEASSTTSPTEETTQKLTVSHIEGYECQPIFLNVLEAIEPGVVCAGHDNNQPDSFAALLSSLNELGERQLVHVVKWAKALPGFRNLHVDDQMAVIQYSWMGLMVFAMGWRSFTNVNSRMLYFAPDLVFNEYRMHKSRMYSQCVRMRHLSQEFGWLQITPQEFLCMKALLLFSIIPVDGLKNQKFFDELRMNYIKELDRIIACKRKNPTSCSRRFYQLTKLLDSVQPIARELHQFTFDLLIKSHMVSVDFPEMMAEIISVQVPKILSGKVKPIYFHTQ
Sequence of Retinoic acid receptor RXR-alpha (Homo sapiens) (P19793 whole entry, looked up, the tested form may be a part): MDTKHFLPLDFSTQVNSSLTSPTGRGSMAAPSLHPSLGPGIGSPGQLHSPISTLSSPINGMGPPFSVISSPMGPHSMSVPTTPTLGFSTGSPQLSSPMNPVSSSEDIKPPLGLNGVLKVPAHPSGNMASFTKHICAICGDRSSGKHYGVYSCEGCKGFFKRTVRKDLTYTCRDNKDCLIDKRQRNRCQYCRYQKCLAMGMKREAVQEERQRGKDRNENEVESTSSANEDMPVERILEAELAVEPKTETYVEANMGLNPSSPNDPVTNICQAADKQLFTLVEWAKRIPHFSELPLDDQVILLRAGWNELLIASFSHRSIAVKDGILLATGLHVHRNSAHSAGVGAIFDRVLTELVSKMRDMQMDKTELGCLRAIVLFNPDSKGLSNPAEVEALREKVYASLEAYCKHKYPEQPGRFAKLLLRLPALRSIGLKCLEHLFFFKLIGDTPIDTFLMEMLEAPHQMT
Sequence of Estrogen receptor (Homo sapiens) (P03372 whole entry, looked up): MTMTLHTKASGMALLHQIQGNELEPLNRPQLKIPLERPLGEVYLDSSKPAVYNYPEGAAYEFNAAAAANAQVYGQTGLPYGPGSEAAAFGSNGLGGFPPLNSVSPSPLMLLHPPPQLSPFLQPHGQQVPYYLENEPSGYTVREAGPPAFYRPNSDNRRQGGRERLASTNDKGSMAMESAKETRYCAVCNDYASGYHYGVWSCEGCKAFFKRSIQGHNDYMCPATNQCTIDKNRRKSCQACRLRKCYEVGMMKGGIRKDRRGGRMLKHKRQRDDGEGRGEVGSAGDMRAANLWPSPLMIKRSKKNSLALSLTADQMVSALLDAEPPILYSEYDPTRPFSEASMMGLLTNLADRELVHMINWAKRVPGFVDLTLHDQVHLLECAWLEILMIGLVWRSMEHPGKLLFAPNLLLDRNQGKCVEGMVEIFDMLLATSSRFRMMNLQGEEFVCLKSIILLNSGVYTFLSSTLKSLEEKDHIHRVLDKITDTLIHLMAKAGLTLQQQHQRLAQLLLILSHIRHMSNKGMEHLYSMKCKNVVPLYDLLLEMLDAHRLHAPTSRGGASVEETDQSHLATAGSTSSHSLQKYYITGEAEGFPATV

On to `CCCOc1nn(C(=O)NS(=O)(=O)c2ccccc2C(=O)OC)c(=O)n1C`, for which the compound was called inactive in [1], in assay [2], in assay [3], in assay [4], in assay [5] and in assay [6].
Regarding `CC1(C(=O)Nc2ccc(O)c(Cl)c2Cl)CCCCC1`, the figures for the AC50 in assay [7], in [10] and in assay [11] were 20.6 µM (active), 7.52 µM (active) and 7.63 µM (active), respectively. In addition, the outcome in [8], in [9], in assay [3], in assay [4] and in assay [6] was inactive.
For the compound `CCOP(=O)(OCC)Oc1cc(C)nc(C(C)C)n1`, the result in [7], in assay [8], in [9], in [3], in assay [4] and in assay [6] was inactive.
`CSc1nc(NC(C)C)nc(NC(C)C)n1`: the call in assay [7], in assay [12], in assay [13], in [2], in assay [3] and in assay [4] was inactive. Besides, the outcome in assay [5], in [10], in assay [14], in assay [11] and in [6] was inactive. Also, in assay [15], the half-maximal activity concentration (AC50) was 2.54 µM (active).
For `CCOC(=O)CC(SP(=O)(OC)OC)C(=O)OCC` (stereo unspecified), the compound was called inactive in [7], in assay [8], in assay [9], in assay [3], in [4] and in assay [6].
On to `CCCSP(=O)(OCC)SCCC`, for which the compound was classed as inactive in [1], in assay [7], in assay [8], in [9], in [2] and in assay [3]. In addition, the outcome in [4], in assay [16], in assay [10], in [17], in assay [18] and in assay [19] was inactive. Besides, the outcome in assay [20], in assay [11] and in assay [6] was inactive.
With `C#CCC1=C(C)C(OC(=O)C2C(C=C(C)C)C2(C)C)CC1=O` (stereo unspecified), the compound was classed as inactive in [7], in [2], in [3], in assay [4], in [5] and in [10]. The call in assay [11] and in assay [6] was inactive. For the same compound, the AC50 is 33 µM (active) in assay [8], 49.8 µM (active) in [9], 66.7 µM (active) in assay [2] and 79.6 µM (active) in assay [3].
On to `C[N+]1(C)CCCCC1`, for which the compound was called inactive in assay [1], in assay [7], in assay [3], in assay [4], in assay [5] and in [6].

One may read the AC50 as the concentration at which the activity in the assay is half-maximal.
